# Assay outcomes: PubChem BioAssay, National Center for Advancing Translational Sciences (NCATS)
# Shown are actives, neighbours in structure and some others; about 7.1% of the full set was active somewhere.
# Lassa entry = Lassa virus entry inhibition; Lassa virus pseudotyped entry inhibition, cell-based qHTS; Potency, µM (doses to about 49.2 µM), for the others: at the top dose activity change, negative = inhibition, most hits filed as inhibitors; actives 4.1% (n = 18,000); AID 720533
# Marburg entry = Marburg virus entry inhibition. AID 720532. actives 6.5% (n = 18,000). Marburg virus pseudotype entry/binding inhibition, cell-based. Potency, µM (series often up to 49.2 µM), without a hit: at the highest dose activity change, negative = inhibition, hits mostly inhibitors
# Starred values were filed as active, the others as inactive; ? = inconclusive; · = no result shown; ! = not active in a repeat; [ ] = dose if it differs, or a comment. The call rests on the fitted dose curve; tested in HEK293 cells. On the % scale 0 is the no-effect control and ±100 the full control effect; potency means the concentration at half of the fitted maximal effect.
SMILES,Lassa entry,Marburg entry
Fc1ccc([C@H]2CCNCC2COc2ccc3c(c2)OCO3)cc1 (some centres undefined),-14%,10µM*
CCn1c(-c2nonc2N)nc2c(C#CC(C)(C)O)ncc(OCC3CCCN3)c21 (centres undefined),·,1.3µM*
CCCCNc1c(C(=O)OCC)c(C)nc2c1cnn2CC,25µM*!,7.9µM*!
CC(C)n1nc(-c2cc3cc(O)ccc3[nH]2)c2c(N)ncnc21,4µM*,3.5µM*
O=C1[C@H]2[C@@H]3[C@@H](O)[C@H](O)CC(=NOCc4ccccc4)[C@@H]3CC[C@H]2C(=O)N1c1ccc(F)cc1F,3%[8.59 µM],-9%[8.59 µM]
COc1ccc2c(c1)N(C[C@H](C)CN(C)C)c1ccccc1S2,-26%[17.8 µM],?
CCOC(=O)CN1C(=O)C2(CC(C)=C[C@@H](C)O2)c2c(Br)cccc21 (some centres undefined),32%[8.59 µM],3%[8.59 µM]
CN(C)Cc1ccccc1-c1cncnc1NCc1ccccc1,-5%,-25%
C[C@@H]1O[C@@H](O[C@H]2C[C@@H](O)[C@]3(CO)[C@H]4[C@H](O)C[C@]5(C)[C@@H](C6=CC(=O)OC6)CC[C@]5(O)[C@@H]4CC[C@]3(O)C2)[C@H](O)[C@H](O)[C@H]1O,0.032µM*,?
Cc1cc2c(c(-c3cnccn3)c1)OC(CNC(=O)c1cc(Cl)ccc1F)C2 (centres undefined),-2%,25µM*
O=C(N[C@H]1CN2CCC1CC2)c1ccc(Cl)cc1,-10%,?
C=C(C)C(O)C=Cc1ccc(Br)cc1 (centres undefined),35%[8.59 µM],?
COc1cccc2c1[C@H](C=Cc1ccccc1)[C@@H]([C@H](O)CN=[N+]=[N-])OC2,-18%[8.59 µM],-5%[8.59 µM]
CCN1C(=O)[C@@H]2[C@H]3[C@H](O)[C@H](O)CC(=NOCC[C@@H]4C=C[C@H](OC(C)=O)[C@@H](COC(C)=O)O4)[C@@H]3CC[C@H]2C1=O,-1%[8.59 µM],-15%[8.59 µM]
CC1=CC[C@@H](COc2ccccc2)O[C@@]2(C1)C(=O)Nc1ccccc12,32%[8.59 µM],21%[8.59 µM]
CC(CC(C#N)(c1ccccc1)c1ccccc1)N(C)C (centres undefined),?,32µM*
CNC(=O)c1cncc(C=Cc2c(C)cccc2C)c1,35%,?
CCN1C(=O)[C@H]2[C@H]3C(=CC[C@@H]2C1=O)C1(OCCCO1)[C@@H]1O[C@H]1[C@H]3O,8%[8.59 µM],68%[8.59 µM]
COC1=C(C(=O)c2ccccc2)C(=O)[C@@]2(CC=C(C)C)C[C@@H]([S+](=O)([O-])c3ccccc3)C(C)(C)[C@@]1(CC=C(C)C)C2=O,·,-17%[8.59 µM]
C[C@H]1[C@@H](c2ccccc2)Oc2c(Cl)cccc2S(=O)(=O)N1Cc1cccc(Cl)c1,-28%,?
CCCCN(CCCC)Cc1cc(=O)oc2cc(C)cc(C)c12,6%,-25%
CC(C)C[C@@H]1COc2cccc(F)c2S(=O)(=O)N1,2%,15%
CC[C@H](C(=O)[C@H](C)[C@H](O)[C@H](C)CCc1ccc(C)c(O)c1C(=O)O)[C@H]1O[C@](CC)([C@@H]2CC[C@@](O)(CC)[C@H](C)O2)C[C@H]1C,?,2.8µM*
COc1cc2c(Nc3ccc(Br)cc3F)ncnc2cc1OCC1CCN(C)CC1,22µM*,7.1µM*
CC1(C)CC[C@]2(C(=O)O)CC[C@]3(C)C(=CCC4[C@@]5(C)CC[C@H](O)C(C)(C)C5[C@H](O)C[C@]43C)C2C1 (some centres undefined),32µM*,1%
SMILES,Lassa entry,Marburg entry
O=C1C2=C(C(=O)c3ccccc31)[C@H]1O[C@](CCCCN3C(=O)c4ccccc4C3=O)(Cc3ccccc31)O2,-6%[8.59 µM],41%[8.59 µM]
CCCCCCCCCc1ccc(OCCOCCO)cc1,11µM*,?
C=C(C)[C@]12C[C@@H](C)[C@@]34O[C@](Cc5ccccc5)(O[C@@H]1[C@@H]3C=C(COC(=O)Cc1ccc(O)c(OC)c1)C[C@]1(O)C(=O)C(C)=C[C@@H]41)O2,?,16µM*
C[C@@H]1CC[C@H]2C(=O)N(Cc3cccc([N+](=O)[O-])c3)C[C@H](O)CN2[C@@H]1c1ccc(Br)cc1,15%[8.59 µM],33%[8.59 µM]
CC(=O)OC[C@H]1O[C@H](c2ccc(C(C)=O)cc2)C=C[C@H]1OC(C)=O,-12%[8.59 µM],2%[8.59 µM]
C[C@H]1CN(CCc2ccccc2)C(=O)[C@H]1CC(=O)Nc1ccc(Br)cc1,·,-8%
CN(C)c1ccc(/C=C2/C(=O)Nc3ccccc32)cc1,?,8.9µM*
COC(=O)N[C@@H](c1cccc(C)c1)[C@]1(C(=O)OC)CCCC1=O,11%[8.59 µM],?
C=C(C)C(=O)OC[C@@H]1CN2[C@H](c3ccc(Br)cc3)[C@H](C)CC[C@H]2C(=O)O1,11%[8.59 µM],46%[8.59 µM]
O=C(N/N=C/c1ccccc1O)c1ccncc1,10µM*,-24%
CCN(CC)Cc1ccc(Nc2ccnc3cc(Cl)ccc23)cc1O,?,1.8µM*
COC(=O)[C@@]12Cc3ccccc3[C@H]1C[C@H](C)[C@@H](C)N2C(=O)C(F)(F)F,-3%[8.59 µM],3%[8.59 µM]
CCCCCC(=O)O[C@@]1(C(C)=O)CCC2C3CCC4=CC(=O)CC[C@@]4(C)C3CC[C@]21C (some centres undefined),22µM*,10µM*
CN(C)Cc1ccccc1-c1ccc2ncnc(NC3CCNCC3)c2c1,7%,7.1µM*
C[C@@H]1COc2cc(Br)ccc2S(=O)(=O)N1,23%,-24%
C=CCN(C)C1=NC(c2ccccc2)C(C(=O)OC)=C(C)N1CCOC (centres undefined),-2%[8.59 µM],4%[8.59 µM]
CCC(=O)C[C@@H](NC(=O)OC)c1ccc(F)cc1,2%[8.59 µM],6%[8.59 µM]
COc1ccc2c3c1O[C@H]1C(=O)CC[C@@]4(O)C(C2)N(CC2CC2)CCC314 (some centres undefined),-7%,?
COC(=O)C1=C[C@H]([C@@H](C)[C@H](OC)c2ccccc2Br)[C@H]2c3ccccc3O[C@@H]12,1.7µM*,?
COC(=O)c1cc(CNC(=O)c2ccccn2)cc(NC(=O)c2ccccc2OC)c1,-27%,-27%
C[C@H]1[C@@H](c2ccccc2)Oc2c(Cl)cccc2S(=O)(=O)N1Cc1ccc(Cl)cc1,-8%,-24%
C=CCN=C1NC(CCc2ccccc2)C(C(=O)OC)=C(C)N1CC (centres undefined),-13%[8.59 µM],?
COc1cc(N)c(Cl)cc1C(=O)OCCN1CCCCC1,5%,-17%
COC(=O)C1=C(C)N(CC2CC2)C(=O)NC1c1ccc(Br)cc1 (centres undefined),-8%[8.59 µM],77%[8.59 µM]
NS(=O)(=O)c1ccc(Nc2cc(-c3ccc(O)c(F)c3)[nH]n2)cc1,39%,-27%
SMILES,Lassa entry,Marburg entry
O=C1Nc2cccc(Br)c2[C@@]12O[C@H](COc1ccccc1)CC1=CCCC12 (some centres undefined),-28%[8.59 µM],?
COC(=O)N[C@@H](c1ccco1)[C@]1(C(C)=O)CCCC1=O,5%[8.59 µM],?
CN(C)CCOc1ccccc1Cc1ccccc1 (tested in a mixture with another compound),-24%,?
O=C(OCC(O)CO)c1ccccc1Nc1ccnc2cc(Cl)ccc12 (centres undefined),-13%,-11%
CC1(C)CC(=O)C2=C(C1)O[C@@]1(c3ccsc3)Cc3cc(C#N)ccc3[C@H]2O1,9%[8.59 µM],?
COC(=O)c1cc(CNC(=O)c2cccc(F)c2)cc(NC(=O)c2ccccc2OC)c1,?,141µM*
COc1ccc2c3c(c(=O)oc2c1)[C@H]1O[C@](CCCCN2C(=O)c4ccccc4C2=O)(Cc2cc(OC)c(OC)cc21)O3,9%[8.59 µM],?
C=C1CC[C@H](O)C/C1=C\C=C1/CCC[C@]2(C)[C@@H]([C@H](C)CCCC(C)C)CC[C@@H]12,?,-4%
COc1ccc(COC(=O)NN=C2C[C@@H](O)[C@@H](O)[C@@H]3[C@H]4C(=O)N(C[C@@H]5CCCO5)C(=O)[C@@H]4CC[C@@H]23)cc1,?,6%[8.59 µM]
CN(C(Cc1ccc(OS(=O)(=O)c2cccc3cnccc23)cc1)C(=O)N1CCN(c2ccccc2)CC1)S(=O)(=O)c1cccc2cnccc12 (centres undefined),10µM*,?
